The campaign covered roughly 220,000 compounds. About 10 (0.005%) were called active. Cut-off read from the data, not from the text of the source: active = maximum fold increase above about 1.5; inconclusive = no clear call, values can overlap the other calls; inactive = below that; tested in PC3 cells. Only a sample is shown.
Test: enhancers of HSV replication in host cells, fold increase, host cell viability (AID 1956)
Details: HSV replication augmentation in cells; fold increase: measured here: primary screen fold increase 10 uM, at 10 µM, stronger effect = higher value; maximum fold increase: at 0.098 µM, stronger effect = higher value; viability: measured here: host cell viability series, at 25 µM, stronger effect = lower value

Structure (SMILES)	fold increase	outcome	maximum fold increase	viability
COc1ccc(NC(=O)CSc2ncnc3[nH]ncc23)cc1	1.02	inactive		
CCOC(=O)c1ccc(NC(=O)c2c(NCc3ccccc3)[nH]c(=O)[nH]c2=O)cc1	0.87	inactive		
O=C(NC(=O)N1CCSCC1)c1c(Cl)cccc1Cl	1	inactive		
CNC(C)C#Cc1ccc2sc3cc(OC)c(OC)cc3c(=O)c2c1 (stereo not given)	0.67	inactive		
O=C(O)/C=C/c1ccc2c(c1)OCCO2	0.95	inactive		
C[C@H](NC(=O)c1nc[nH]c1C(=O)N[C@@H](C)C(=O)OC(C)(C)C)C(=O)OC(C)(C)C	0.88	inactive		
CNC(=S)NNC(=O)c1ccc(N(C)C)cc1	1.02	inactive		
COc1ccc(CNC(=O)[C@@H]2CC=C[C@@H]3CCN(C4CC4)C(=O)[C@@H]32)cc1	0.88	inactive		
CN=C1C=C/C(=N/N=c2\ccn(O)cc2C)C=C1C	1.05	inactive		
Cc1ccccc1Nc1c(-c2ccccc2)nc2ncccn12	1.06	inactive		
O=C1CCCC(O)=C1N=Nc1ccc(S(=O)(=O)N2CCOCC2)cc1	0.97	inactive		
COC(C[C@@H]1O[C@@H]1C(=O)[C@H](C)OCc1ccccc1)OC	0.81	inactive		
O=c1[nH]c(CSc2ccccc2)nc2c1oc1ccccc12	1.16	inactive		
CCOC(=O)C1=NN(c2ccc(Cl)cc2)/C(=C/C2=NCCc3cc(OC)c(OC)cc32)S1	1.18	inactive		
CCn1c2ccccc2c2cc(NC(=O)Nc3ccc([N+](=O)[O-])cc3C)ccc21	0.73	inactive		
Cc1ccc(NC(=O)c2nc[nH]c2C(=O)N[C@@H](CCCCNC(=O)OC(C)(C)C)C(=O)OC(C)(C)C)cc1	0.74	inactive		
C/C=C/C(=O)Nc1ccc(N2CCN(c3ccc(C(F)(F)F)cn3)CC2)nc1	0.88	inactive		
CCC(=O)Nc1cccc(C2=NOC3(C2)C[C@@H](C(N)=O)N(C(=O)c2cc([N+](=O)[O-])cc([N+](=O)[O-])c2C)C3)c1 (stereo not given in full)	1.3	inactive		
CCCC[C@@H]1CN=C(N)N1CCCC	1.05	inactive		

Structure (SMILES)	fold increase	outcome	maximum fold increase	viability
COC(C/C=C/C(=O)[C@@H](C)OCc1ccccc1)OC	0.77	inactive		
Cn1ccnc1-c1nnn(-c2ccc(F)cc2)n1	1.06	inactive		
CCOC(=O)c1cccc(NC(=O)c2ccc(F)cc2F)c1	0.77	inactive		
O=C(N/N=C/c1ccccn1)c1cccnc1	1.05	inactive		
COC(=O)C1=C[C@@H](C(=O)OC)[C@@H]2C3=C(C(=O)[C@]2(C)NC(=O)c2ccccc2)[C@H](C)n2c(=O)n(C)c(=O)n2[C@@H]3C1	0.77	inactive		
C#CCOCCOCCOCCNc1nc(N2CCN(C(=O)C([C@@H](C)CC)n3cc(C(N)COC(=O)C(F)(F)F)nn3)CC2)nc(N2CCN(C(=O)[C@H](CCCCN)n3cc(C(N)CC(C)C)nn3)CC2)n1 (stereo not given in full)	0.79	inactive		
C=C(C)COc1ccc(-c2nc(N)ncc2-c2ccccc2OC)c(O)c1	0.94	inactive		
COCCN(C(=S)Nc1cccc(Cl)c1C)C(C)c1ccco1 (stereo not given)	1.01	inactive		
Cc1cccc(Nc2nc(NCCO)nc(N3CCCC3)n2)c1	0.73	inactive		
Cc1nnc(Nc2ccccc2F)s1	0.86	inactive		
CC1(C)C2CC[C@]3(C)C(CC=C4[C@@H]5C[C@@](C)(CO)CC[C@]5(C(=O)O)CC[C@]43C)[C@@]2(C)CC[C@@H]1O (stereo not given in full)	1.01	inactive		
C=C(C)CNC(=S)Nc1ccc(S(=O)(=O)Nc2cnc3ccccc3n2)cc1	0.94	inactive		
CCOC(=O)c1nnn2c1nc(N1CCN(c3ccccc3)CC1)c1ccccc12	1.01	inactive		
CC1=C(N2CCN(c3ncccn3)CC2)CCC1=O	1.12	inactive		
N#CCc1c(C#N)c(N)nc(N2CCCC2)c1C#N	0.85	inactive		
COc1ccc(-c2nc3c(s2)CCc2onc(-c4ccc(Br)cc4)c2-3)cc1	0.69	inactive		
C=CCSC(CC)(CC)C(N)=O	1.35		1.19 (inactive)	104%
COCOc1cc(O)c(C(=O)/C=C/c2ccc(OCOC)c(OCOC)c2)c(OCOC)c1	0.92	inactive		
O=C(NC1CCN(Cc2ccccc2)CC1)c1ccc(Oc2cc(Cl)cc(Cl)c2)o1	0.88	inactive		

Structure (SMILES)	fold increase	outcome	maximum fold increase	viability
CN(C)/C=C(/C(=O)c1ccc(Cl)c(Cl)c1)c1nnnn1-c1ccccc1	1.22	inactive		
COc1ccc2nc(NC(=O)NC3CCCCC3)sc2c1	0.94	inactive		
C=CCOC(=O)C1=C[C@H](c2ccc(Br)cc2)C[C@H](OCCCCO)O1	0.91	inactive		
O=C(CCl)Nc1ccc(Sc2ccc(NC(=O)CCl)cc2)cc1	0.77	inactive		
CC(C)c1ccc(NC(=S)NC2CC3C=CC2C3)cc1 (stereo not given)	0.94	inactive		
CCCNc1c(N)c(=O)c1=O	0.92	inactive		
CCCc1ccc(C(=O)[C@@H]2[C@@H](C(C)=O)N3c4ccc(F)cc4C=C[C@@H]3[C@@]23C(=O)Nc2ccccc23)cc1	1	inactive		
Nc1c(N(CCO)C(=O)C2CCCCC2)c(=O)[nH]c(=O)n1Cc1ccccc1	0.95	inactive		
CC1CC(=O)Nc2ccccc2N1S(=O)(=O)c1cccs1 (stereo not given)	1.03	inactive		
C=C1CCN([C@@H](Cc2ccccc2)C(=O)N2CCOCC2)S(=O)(=O)c2ccccc21	0.89	inactive		
CC1CC(NC(=O)/C(C#N)=C/c2ccc[nH]2)CC(C)(C)C1 (stereo not given)	0.99	inactive		
Cc1nn2c(NCCN(C)C)c3c(nc2c1-c1ccccc1)CCC3	0.77	inactive		
COc1ccccc1C1=CC(=O)CCC1	0.81	inactive		
COCCCn1c(-c2cccs2)nc2nc3ccccc3nc21	0.9	inactive		
O=C(CCNc1n[nH]c(=O)[nH]c1=O)N/N=C\c1ccc(Br)cc1	1	inactive		
CC1(C)CC(CNCCC(c2ccc(F)cc2)c2ccco2)CCO1 (stereo not given)	0.96	inactive		
COc1ccc(CCn2c(NN=C3CCCC3)nc3c2c(=O)[nH]c(=O)n3C)cc1	0.93	inactive		
CSC1=NC2(C)CCCCC2C12C=CC(=O)C=C2 (stereo not given)	0.88	inactive		
CCOC(=O)c1ccccc1NC(=O)c1c(N)n(C)c(=O)[nH]c1=O	0.6	inactive		

From PubChem BioAssay AID1956 (SRMLSC, 2009)
